The whole screen tested about 340,000 compounds, of which about 5,100 (1.5%) were called active. For the sample, actives were picked, then their nearest neighbours and some compounds at random. Unmarked numbers belong to inactive results.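 How the source made its calls: active means mean Tm shift, scaled 0 neutral to 100 positive control, at about 1.3% or above, every replicate too (limit read from the data); inconclusive means no clear call, values can overlap the other calls; inactive means the rest.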
What follows are compounds tested against Fibroblast growth factor 22 (Homo sapiens) (UniProt Q9HCT0) (assay: binders of human FGF22 protein, primary screen, FGF22 synaptogenesis inhibitor project, biophysical, thermal shift, single point (AID 651658)). Conditions: recombinant FGF22 thermal shift, SYPRO orange fluorescence; at 9.99 µM; active compounds read high; percent of sucrose octasulfate shift, DMSO zero.
Chain of Fibroblast growth factor 22 (Homo sapiens) (Q9HCT0 whole entry, looked up): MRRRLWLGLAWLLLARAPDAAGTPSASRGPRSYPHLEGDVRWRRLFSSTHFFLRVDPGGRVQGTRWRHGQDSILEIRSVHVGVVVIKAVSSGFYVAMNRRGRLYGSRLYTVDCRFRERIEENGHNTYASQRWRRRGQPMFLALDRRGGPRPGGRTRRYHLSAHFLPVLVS
Work on `COCC(=O)N1CCCCN2[C@H](CO)[C@H](c3ccc(C#Cc4ccc(OC)cc4)cc3)[C@H]2C1` yielded an activity (Tm shift, normalised) of 0.2%. In the case of `C[C@@H]1CN([C@H](C)CO)S(=O)(=O)c2ccc(C#CC3(O)CCCC3)cc2O[C@@H]1CN(C)C(=O)c1cccnc1`, the activity (Tm shift, normalised) is reported as -0.011%. `COc1cccc(C(=O)NNS(=O)(=O)c2ccc(F)cc2)c1` gave an activity (Tm shift, normalised) of 0.083%. `COc1ccc(NC(=O)N(C)C[C@@H]2Oc3ccc(NS(=O)(=O)c4ccc(Cl)cc4)cc3C(=O)N([C@H](C)CO)C[C@@H]2C)cc1` was tested, and the activity (Tm shift, normalised) was 0.119%. `CN1C(=O)c2cc(NC(=O)c3ccc(F)cc3)ccc2OC[C@H]2O[C@H](CC(=O)N3CCOCC3)CC[C@@H]21` gave an activity (Tm shift, normalised) of -0.26%. Compound `COC(=O)C1=C(C)N(C)C(=S)NC1c1ccccc1` (stereo unspecified) has an activity (Tm shift, normalised) of 0.104%. For `C[C@H](CO)N1C[C@H](C)[C@@H](CN(C)C)Oc2ccc(N(C)C)cc2C1=O`, the activity (Tm shift, normalised) was 1.41% (active). `O=C(Nc1c2c(nc3ccccc13)CCCC2)c1ccccc1Br` was tested, and the activity (Tm shift, normalised) was 44.2% (active). `COCC#Cc1ccc([C@H]2[C@H]3CN(Cc4ccncc4)CCCCN3[C@H]2CO)cc1` gave an activity (Tm shift, normalised) of 0.633%. `C[C@@H]1CN([C@@H](C)CO)C(=O)c2cc(N(C)C)ccc2O[C@@H](C)CCCCO[C@H]1CN(C)C(=O)CCCN(C)C` showed an activity (Tm shift, normalised) of -1.35%. Work on `C[C@H]1CN([C@@H](C)CO)C(=O)c2cc(-c3ccccc3)cnc2O[C@H]1CN(C)C(=O)C1CCOCC1` yielded an activity (Tm shift, normalised) of 0.036%. For `O=C(NC(=S)Nc1cccc2c(O)cccc12)c1cccc(Br)c1`, the activity (Tm shift, normalised) was -0.32%. In the case of `C[C@H]1CN([C@@H](C)CO)S(=O)(=O)c2ccc(-c3cccnc3)cc2O[C@H]1CN(C)C(=O)C1CCCCC1`, the activity (Tm shift, normalised) is reported as 0.041%. Compound `C/C=C/c1cnc2c(c1)C(=O)N([C@@H](C)CO)C[C@@H](C)[C@@H](CN(C)S(=O)(=O)c1ccccc1F)O2` has an activity (Tm shift, normalised) of 0.721%. For `COc1cc(/C=C(\C#N)c2nc3ccccc3[nH]2)ccc1O`, the activity (Tm shift, normalised) was 2.24% (active). With `O=C(CSCc1ccccc1)Nc1ccccc1` the activity (Tm shift, normalised) was -0.128%. `O=C(Nc1cccc(Cl)c1)c1cncn1-c1ccc(F)cc1` gave an activity (Tm shift, normalised) of 0.242%. In the case of `C=CCn1cc(-c2cccc(C(F)(F)F)c2)cc(C#N)c1=O`, the activity (Tm shift, normalised) is reported as 42.9% (active). With `CCC(C)(C)NC(=O)C(c1cccc(OC)c1OC)N(CC(C)C)C(=O)CCC(=O)Nc1cc(C)on1` (stereo unspecified) the activity (Tm shift, normalised) was 43% (active). `Clc1cc(-c2ccc(/C=N/n3cnnc3)o2)ccc1Br` was tested, and the activity (Tm shift, normalised) was 43.6% (active). In the case of `CN(C)C(=O)C[C@@H]1CC[C@H]2[C@@H](COC[C@H](O)CN2S(=O)(=O)c2ccccc2)O1`, the activity (Tm shift, normalised) is reported as -0.015%. For `COc1cc(OC)cc(-c2nc(=S)n3ccsc3n2)c1`, the activity (Tm shift, normalised) was 43.5% (active). In the case of `COc1ccc(OC)c(NC(=O)CSc2nc(-c3ccccc3)cc(=O)[nH]2)c1`, the activity (Tm shift, normalised) is reported as -0.146%. `O=C(CN1C(=O)NC2(CCCC2)C1=O)Nc1cc(C(F)(F)F)ccc1N1CCOCC1` was tested, and the activity (Tm shift, normalised) was 0.22%. `CCNC(=O)C1(C)CCCN(C(=O)c2ccc3ccccc3n2)C1` (stereo unspecified) was tested, and the activity (Tm shift, normalised) was -0.027%. Compound `COc1cccc(S(=O)(=O)N2CC3(CCN(C)CC3)c3c(n(C)c4cc(OC)ccc34)[C@H]2CO)c1` has an activity (Tm shift, normalised) of 0.01%. With `O=C(C[C@H]1C[C@@H]2c3cc(NC(=O)Nc4ccc(C(F)(F)F)cc4)ccc3O[C@@H]2[C@@H](CO)O1)NCC1CC1` the activity (Tm shift, normalised) was 5.86% (active). Work on `CCCC(=O)Nc1ccc2c(c1)OC[C@H](C)N(CCC(F)(F)F)C[C@@H](C)[C@H](OC)CN(C)C2=O` yielded an activity (Tm shift, normalised) of -0.05%. Compound `O=C(COC(=O)CCc1c[nH]c2ccccc12)Nc1cccc(Cl)c1` has an activity (Tm shift, normalised) of 0.175%. In the case of `O=C(C[C@H]1C[C@H]2c3cc(NC(=O)Nc4ccc(F)cc4)ccc3O[C@H]2[C@H](CO)O1)NCC1CC1`, the activity (Tm shift, normalised) is reported as 0.011%. In the case of `CCCN(C)C[C@@H]1OCCCC[C@@H](C)Oc2ccc(NS(=O)(=O)c3c(C)noc3C)cc2C(=O)N([C@H](C)CO)C[C@@H]1C`, the activity (Tm shift, normalised) is reported as -0.518%. In the case of `COc1ccc(NC(=O)Nc2ccc3c(c2)C(=O)N([C@H](C)CO)C[C@@H](C)[C@H](CN(C)CC2CCCCC2)OCCCC[C@@H](C)O3)cc1`, the activity (Tm shift, normalised) is reported as -0.629%. In the case of `O=C(C[C@@H]1CC[C@@H]2[C@H](COC[C@H](O)CN2S(=O)(=O)c2ccccc2F)O1)NCc1ccccc1F`, the activity (Tm shift, normalised) is reported as -0.237%. In the case of `S=c1[nH]nc(COc2ccccc2)n1-c1ccccc1`, the activity (Tm shift, normalised) is reported as 43.8% (active). In the case of `O=C(Nc1ccc(F)cc1)C(=O)c1cn(CC(=O)N2CCOCC2)c2ccccc12`, the activity (Tm shift, normalised) is reported as -0.305%. Compound `O=C(Nc1cccc(F)c1)N[C@@H]1CC[C@@H](CCn2cc(Cc3ccccc3)nn2)O[C@@H]1CO` has an activity (Tm shift, normalised) of 0.097%. `CC(C)c1ccc(S(=O)(=O)NC2CCCC2)cc1` was tested, and the activity (Tm shift, normalised) was 0.004%. `O=C(C[C@H]1CC[C@@H]2[C@H](COC[C@@H](O)CN2Cc2cccc(-c3ccncc3)c2)O1)N1CCOCC1` showed an activity (Tm shift, normalised) of 0.256%. `CCc1ccccc1NC(=O)CN(C)C(=O)c1cc(C2CC2)nn1-c1ccccc1` gave an activity (Tm shift, normalised) of 0.146%. Work on `CC(C)NC(=O)N1[C@H](CO)[C@H](c2ccccc2)C12CN(C(=O)Cc1ccccc1)C2` yielded an activity (Tm shift, normalised) of -0.087%. In the case of `O=C(NN=C1CCC(=NNC(=O)c2cccnc2)CC1)c1cccnc1`, the activity (Tm shift, normalised) is reported as -0.314%. In the case of `Cc1ccc(S(=O)(=O)N(C)C[C@@H]2Oc3ccc(NC(=O)C4CCCCC4)cc3CC(=O)N([C@@H](C)CO)C[C@H]2C)cc1`, the activity (Tm shift, normalised) is reported as -0.112%. `COc1cccc(-c2ccc3c(c2)O[C@H](CN(C)Cc2ccncc2)[C@H](C)CN([C@H](C)CO)S3(=O)=O)c1` gave an activity (Tm shift, normalised) of -0.104%. For `COc1ccc2c3c([nH]c2c1)[C@@H](CO)N(C(=O)Nc1ccc(F)cc1)CC31CN(S(C)(=O)=O)C1`, the activity (Tm shift, normalised) was -0.554%. `O=C(Nc1cccc(Cl)c1)c1cc([N+](=O)[O-])ccc1N1CCN(CCO)CC1` was tested, and the activity (Tm shift, normalised) was 0.039%. `O=C(C[C@H]1C[C@@H]2c3cc(NC(=O)c4cccnc4)ccc3O[C@@H]2[C@H](CO)O1)NCc1ccccn1` was tested, and the activity (Tm shift, normalised) was -0.175%. `COc1ccc2c3c([nH]c2c1)[C@H](CO)N(C(=O)c1ccccc1)CC31CCN(S(=O)(=O)c2cccs2)CC1` gave an activity (Tm shift, normalised) of -0.133%. In the case of `COc1ccc(C(=O)OCc2cc(=O)n3ccsc3n2)cc1F`, the activity (Tm shift, normalised) is reported as 44% (active). `CCOc1ccc(/C=C(/C#N)c2nnc(N3CCOCC3)n2-c2ccccc2)cc1OC` was tested, and the activity (Tm shift, normalised) was -0.121%. Compound `O=C(CC(F)(F)F)N1C[C@H]2[C@@H](c3ccccc31)[C@H](CO)N2C(=O)Cc1ccccc1` has an activity (Tm shift, normalised) of -0.096%. Compound `CCCC(=O)Nc1ccc2c(c1)C(=O)N(C)C[C@H](OC)[C@@H](C)CN[C@H](C)CO2` has an activity (Tm shift, normalised) of -0.019%. `Cn1c(=O)cc(OCC(=O)N2CCN(c3ccccc3F)CC2)c2ccccc21` was tested, and the activity (Tm shift, normalised) was 44% (active). Compound `CC(C)NC(=O)Nc1ccc2c(c1)C(=O)N([C@@H](C)CO)C[C@@H](C)[C@H](CN(C)C)OCCCC[C@H](C)O2` has an activity (Tm shift, normalised) of -0.748%. With `Cc1ccccc1-c1ccc2c(c1)O[C@H](CN(C)C)[C@H](C)CN([C@@H](C)CO)S2(=O)=O` the activity (Tm shift, normalised) was 0.074%. In the case of `O=C(C[C@H]1C[C@H]2c3cc(NC(=O)CC4CC4)ccc3O[C@H]2[C@H](CO)O1)NCc1ccccc1`, the activity (Tm shift, normalised) is reported as 0.206%. For `Cc1ccc(NC(=O)Nc2cccnc2)cc1`, the activity (Tm shift, normalised) was 1.35% (active). In the case of `O=C(CN1CCCCCC1)NCCN1C(=O)S/C(=C\c2ccccc2Cl)C1=O`, the activity (Tm shift, normalised) is reported as 0.458%. In the case of `O=C(Nc1ccccc1)N1C[C@@H]2[C@H](c3ccccc31)[C@H](CO)N2C(=O)c1ccccn1`, the activity (Tm shift, normalised) is reported as -1.73%. For `Cc1ccc(NC(=O)Cn2cnc3c(OCc4ccccc4)ncnc32)cc1C`, the activity (Tm shift, normalised) was 0.021%. With `COc1ccccc1/C=N/N1CCN(Cc2ccccc2Cl)CC1` the activity (Tm shift, normalised) was -0.025%. Work on `O=C(CC(=O)N/N=C\c1ccc(F)cc1)NCCc1ccccc1` yielded an activity (Tm shift, normalised) of 0.292%. `CCCN1C[C@H](C)[C@@H](OC)CN(C)C(=O)c2cc(NS(=O)(=O)CC)ccc2OC[C@H]1C` was tested, and the activity (Tm shift, normalised) was -0.257%. With `C[C@@H]1CN([C@@H](C)CO)C(=O)c2cc(NC(=O)Cc3ccccc3)ccc2O[C@H]1CN(C)CC1CC1` the activity (Tm shift, normalised) was 0.206%. With `CCCOc1ccc(NC(=O)CC2C(=O)N(C)C(=S)N2Cc2ccc3c(c2)OCO3)cc1` (stereo unspecified) the activity (Tm shift, normalised) was 2.52% (active). With `COc1cc([N+](=O)[O-])ccc1NC(=O)CN1CCCC1` the activity (Tm shift, normalised) was 1.49% (active). In the case of `CCCNC(=O)N1CC2(CCN(C(=O)C3CC3)CC2)c2c([nH]c3cc(OC)ccc23)[C@H]1CO`, the activity (Tm shift, normalised) is reported as -0.002%. `CCNC(=O)C[C@@H]1CC[C@@H](NC(=O)NC2CCCCC2)[C@H](CO)O1` showed an activity (Tm shift, normalised) of -0.281%. `COc1ccc(Cc2nc3ccc(C(=O)N4CCC(N(C)C)C4)cc3o2)cc1` (stereo unspecified) was tested, and the activity (Tm shift, normalised) was -0.031%. `C[C@H](CO)N1C[C@H](C)[C@@H](CN(C)S(=O)(=O)c2cn(C)cn2)Oc2ccc(N(C)C)cc2CC1=O` gave an activity (Tm shift, normalised) of 0.089%. With `O=C1/C(=C/c2ccc3c(c2)OCO3)CCC/C1=C\c1ccc2c(c1)OCO2` the activity (Tm shift, normalised) was 26.1% (active). Compound `O=S(=O)(c1ccccc1)c1nc(-c2ccccc2)oc1NCCCN1CCOCC1` has an activity (Tm shift, normalised) of 0.296%. For `COc1cccc(CNC(=O)C[C@@H]2CC[C@H]3[C@@H](COc4ccc(NC(=O)c5cccs5)cc4C(=O)N3C)O2)c1`, the activity (Tm shift, normalised) was 0.125%. Compound `Cn1cc(-c2ccccc2)cc(C#N)c1=O` has an activity (Tm shift, normalised) of 0.065%. `O=C(CSc1nnc(-c2ccncc2)o1)Nc1cccc(Cl)c1` was tested, and the activity (Tm shift, normalised) was 0.107%. `COc1ccc2c3c(n(C)c2c1)[C@@H](CO)N(C(=O)c1cnccn1)CC31CCN(C(C)=O)CC1` gave an activity (Tm shift, normalised) of -0.238%. `C[C@H](CO)N1C[C@H](C)[C@H](CN(C)C(=O)C2CC2)OCc2ccccc2-c2ccccc2C1=O` showed an activity (Tm shift, normalised) of 0.103%.
